Measurements as given in the supplement of paper PMC11732987, “Enantioselective OTUD7B fragment discovery through chemoproteomics screening and high-throughput optimisation” (Communications Chemistry, 2025).
Unmarked numbers belong to inactive results.

Assays:
Assay in all cases: log2 ratio of Biotin-Ahx-Ub-VS probe labelling (fragment/DMSO); higher = less target engagement (more negative = stronger competition), active = hit call of the paper (q ≤ 0.05, log2 ratio ≤ -1)
Conditions in all cases: compound concentration: 200 uM; treatment time: 3 h
[1] = biological target: T1, USP19 (UniProt O94966)
T1 sequence (whole entry): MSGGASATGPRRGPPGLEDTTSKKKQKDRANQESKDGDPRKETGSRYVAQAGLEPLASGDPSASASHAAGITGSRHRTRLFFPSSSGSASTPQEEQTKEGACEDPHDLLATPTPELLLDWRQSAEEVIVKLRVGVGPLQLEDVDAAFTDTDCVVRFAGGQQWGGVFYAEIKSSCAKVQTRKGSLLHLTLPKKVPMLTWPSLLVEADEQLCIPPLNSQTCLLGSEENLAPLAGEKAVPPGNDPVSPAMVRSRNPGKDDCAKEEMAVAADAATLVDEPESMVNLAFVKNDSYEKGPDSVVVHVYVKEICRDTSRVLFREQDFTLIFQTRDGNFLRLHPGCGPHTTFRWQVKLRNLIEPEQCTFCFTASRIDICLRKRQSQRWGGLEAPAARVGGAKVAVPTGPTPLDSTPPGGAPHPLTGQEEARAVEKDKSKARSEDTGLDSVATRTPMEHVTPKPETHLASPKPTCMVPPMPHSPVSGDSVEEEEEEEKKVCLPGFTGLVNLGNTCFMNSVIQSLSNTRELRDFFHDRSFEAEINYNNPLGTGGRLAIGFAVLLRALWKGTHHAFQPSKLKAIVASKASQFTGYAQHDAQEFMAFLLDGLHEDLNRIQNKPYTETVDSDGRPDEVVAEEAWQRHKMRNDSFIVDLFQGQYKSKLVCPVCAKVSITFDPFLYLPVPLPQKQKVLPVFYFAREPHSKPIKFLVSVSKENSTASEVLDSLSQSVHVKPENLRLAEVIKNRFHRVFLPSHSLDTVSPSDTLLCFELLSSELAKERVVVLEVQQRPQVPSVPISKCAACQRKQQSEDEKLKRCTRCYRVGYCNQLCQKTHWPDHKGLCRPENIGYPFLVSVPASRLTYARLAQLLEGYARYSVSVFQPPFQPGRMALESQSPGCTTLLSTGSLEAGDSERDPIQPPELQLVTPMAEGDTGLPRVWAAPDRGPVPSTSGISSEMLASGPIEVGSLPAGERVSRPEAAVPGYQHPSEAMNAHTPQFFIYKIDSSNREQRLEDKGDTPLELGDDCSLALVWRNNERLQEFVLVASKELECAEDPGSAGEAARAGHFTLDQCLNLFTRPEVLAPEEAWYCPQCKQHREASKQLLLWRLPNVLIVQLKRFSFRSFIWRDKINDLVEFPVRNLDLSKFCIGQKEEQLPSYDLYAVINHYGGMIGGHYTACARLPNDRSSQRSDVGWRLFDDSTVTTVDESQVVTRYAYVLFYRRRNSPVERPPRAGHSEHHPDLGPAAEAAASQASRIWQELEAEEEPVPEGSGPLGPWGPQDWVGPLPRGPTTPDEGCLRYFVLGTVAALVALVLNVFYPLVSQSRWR
In short: (§1)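 Using Biotin-Ahx-Ub-VS at 0.5 µM final for 1 h, DUBs were labelled in HEK293T lysate (495 µg per sample) that had first been treated in triplicate with fragment at 200 µM or vehicle for 3 h. NeutrAvidin enrichment, LysC and trypsin digestion and diaPASEF LC-MS/MS followed. Spectronaut label-free quantities were global-median-normalised. Values are average log2 fragment/vehicle ratios by unpaired t-test, using proteins with ≥2 unique peptides.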

[2] = biological target: T2, USP22 (UniProt Q9UPT9)
T2 sequence (whole entry): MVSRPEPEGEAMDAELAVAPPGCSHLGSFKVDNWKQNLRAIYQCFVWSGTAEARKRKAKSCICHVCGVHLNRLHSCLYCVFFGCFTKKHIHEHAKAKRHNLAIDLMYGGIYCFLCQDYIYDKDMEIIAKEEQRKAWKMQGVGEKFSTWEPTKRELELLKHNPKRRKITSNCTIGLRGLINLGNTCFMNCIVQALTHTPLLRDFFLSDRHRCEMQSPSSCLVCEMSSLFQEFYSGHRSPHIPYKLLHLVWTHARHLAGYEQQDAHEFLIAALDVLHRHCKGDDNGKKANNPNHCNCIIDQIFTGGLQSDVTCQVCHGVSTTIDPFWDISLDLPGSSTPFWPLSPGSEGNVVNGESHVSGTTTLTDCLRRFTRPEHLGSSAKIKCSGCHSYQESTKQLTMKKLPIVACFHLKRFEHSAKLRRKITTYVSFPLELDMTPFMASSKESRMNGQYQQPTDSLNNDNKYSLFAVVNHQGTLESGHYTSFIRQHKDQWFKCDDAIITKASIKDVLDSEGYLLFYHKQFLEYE
In short: as §1

[3] = biological target: USP24 (UniProt Q9UPU5)
In short: as §1

[4] = biological target: T3, USP25 (UniProt Q9UHP3)
T3 sequence (whole entry): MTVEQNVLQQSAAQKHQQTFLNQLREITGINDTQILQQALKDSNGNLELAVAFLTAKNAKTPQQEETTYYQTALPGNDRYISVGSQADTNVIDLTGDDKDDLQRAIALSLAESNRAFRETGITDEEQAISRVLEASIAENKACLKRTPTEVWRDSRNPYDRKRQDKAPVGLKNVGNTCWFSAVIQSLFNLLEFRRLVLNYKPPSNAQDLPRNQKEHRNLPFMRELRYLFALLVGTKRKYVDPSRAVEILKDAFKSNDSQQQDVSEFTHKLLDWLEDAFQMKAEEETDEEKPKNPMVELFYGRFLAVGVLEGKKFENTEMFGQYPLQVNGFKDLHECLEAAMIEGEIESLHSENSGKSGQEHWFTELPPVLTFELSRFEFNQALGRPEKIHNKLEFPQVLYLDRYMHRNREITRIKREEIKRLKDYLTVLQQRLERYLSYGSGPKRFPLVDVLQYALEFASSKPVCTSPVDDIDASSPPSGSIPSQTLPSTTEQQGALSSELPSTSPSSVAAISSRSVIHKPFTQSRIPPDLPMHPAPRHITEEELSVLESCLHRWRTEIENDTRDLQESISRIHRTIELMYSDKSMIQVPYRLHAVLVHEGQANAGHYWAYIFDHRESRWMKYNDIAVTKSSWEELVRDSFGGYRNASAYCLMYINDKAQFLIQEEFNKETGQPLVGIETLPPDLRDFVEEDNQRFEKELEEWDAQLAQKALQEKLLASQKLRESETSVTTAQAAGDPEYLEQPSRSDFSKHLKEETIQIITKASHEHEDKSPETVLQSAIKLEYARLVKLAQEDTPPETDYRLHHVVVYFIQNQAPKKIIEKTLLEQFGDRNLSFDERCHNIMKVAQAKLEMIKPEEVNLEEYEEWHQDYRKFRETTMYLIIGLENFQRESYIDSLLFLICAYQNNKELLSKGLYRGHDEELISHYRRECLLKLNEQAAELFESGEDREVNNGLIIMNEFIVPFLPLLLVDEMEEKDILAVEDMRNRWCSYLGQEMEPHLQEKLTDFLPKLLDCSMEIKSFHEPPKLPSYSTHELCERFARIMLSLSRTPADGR
In short: as §1

[5] = biological target: T4, USP28 (UniProt Q96RU2)
T4 sequence (whole entry): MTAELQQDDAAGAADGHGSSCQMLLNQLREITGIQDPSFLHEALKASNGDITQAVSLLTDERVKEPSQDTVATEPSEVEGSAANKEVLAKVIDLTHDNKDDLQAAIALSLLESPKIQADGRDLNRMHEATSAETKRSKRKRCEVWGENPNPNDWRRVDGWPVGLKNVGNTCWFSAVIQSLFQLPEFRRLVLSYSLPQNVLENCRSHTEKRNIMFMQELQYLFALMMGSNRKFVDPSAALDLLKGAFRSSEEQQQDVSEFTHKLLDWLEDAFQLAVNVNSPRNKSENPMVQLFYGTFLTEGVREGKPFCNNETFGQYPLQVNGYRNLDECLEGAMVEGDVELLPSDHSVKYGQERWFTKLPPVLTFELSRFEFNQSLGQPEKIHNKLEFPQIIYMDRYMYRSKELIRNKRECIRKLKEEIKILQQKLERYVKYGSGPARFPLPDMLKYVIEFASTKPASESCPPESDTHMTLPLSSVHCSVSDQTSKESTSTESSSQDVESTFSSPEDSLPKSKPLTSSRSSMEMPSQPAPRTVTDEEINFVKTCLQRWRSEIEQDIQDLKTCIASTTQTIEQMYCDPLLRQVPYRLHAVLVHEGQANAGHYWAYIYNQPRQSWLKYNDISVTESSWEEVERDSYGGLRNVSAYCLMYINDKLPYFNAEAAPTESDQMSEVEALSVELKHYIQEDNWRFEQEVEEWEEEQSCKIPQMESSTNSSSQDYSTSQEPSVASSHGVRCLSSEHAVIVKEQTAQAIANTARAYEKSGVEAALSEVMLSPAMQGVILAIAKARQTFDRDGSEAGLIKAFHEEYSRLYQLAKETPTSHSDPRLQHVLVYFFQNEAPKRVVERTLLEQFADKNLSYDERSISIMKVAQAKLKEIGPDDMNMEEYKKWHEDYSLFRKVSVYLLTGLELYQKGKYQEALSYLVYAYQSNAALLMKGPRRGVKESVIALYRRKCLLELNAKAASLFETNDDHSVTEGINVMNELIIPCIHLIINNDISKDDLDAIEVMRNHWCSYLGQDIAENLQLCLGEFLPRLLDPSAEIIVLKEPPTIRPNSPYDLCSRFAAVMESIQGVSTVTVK
In short: as §1

USP24, sequence (Q9UPU5 whole entry): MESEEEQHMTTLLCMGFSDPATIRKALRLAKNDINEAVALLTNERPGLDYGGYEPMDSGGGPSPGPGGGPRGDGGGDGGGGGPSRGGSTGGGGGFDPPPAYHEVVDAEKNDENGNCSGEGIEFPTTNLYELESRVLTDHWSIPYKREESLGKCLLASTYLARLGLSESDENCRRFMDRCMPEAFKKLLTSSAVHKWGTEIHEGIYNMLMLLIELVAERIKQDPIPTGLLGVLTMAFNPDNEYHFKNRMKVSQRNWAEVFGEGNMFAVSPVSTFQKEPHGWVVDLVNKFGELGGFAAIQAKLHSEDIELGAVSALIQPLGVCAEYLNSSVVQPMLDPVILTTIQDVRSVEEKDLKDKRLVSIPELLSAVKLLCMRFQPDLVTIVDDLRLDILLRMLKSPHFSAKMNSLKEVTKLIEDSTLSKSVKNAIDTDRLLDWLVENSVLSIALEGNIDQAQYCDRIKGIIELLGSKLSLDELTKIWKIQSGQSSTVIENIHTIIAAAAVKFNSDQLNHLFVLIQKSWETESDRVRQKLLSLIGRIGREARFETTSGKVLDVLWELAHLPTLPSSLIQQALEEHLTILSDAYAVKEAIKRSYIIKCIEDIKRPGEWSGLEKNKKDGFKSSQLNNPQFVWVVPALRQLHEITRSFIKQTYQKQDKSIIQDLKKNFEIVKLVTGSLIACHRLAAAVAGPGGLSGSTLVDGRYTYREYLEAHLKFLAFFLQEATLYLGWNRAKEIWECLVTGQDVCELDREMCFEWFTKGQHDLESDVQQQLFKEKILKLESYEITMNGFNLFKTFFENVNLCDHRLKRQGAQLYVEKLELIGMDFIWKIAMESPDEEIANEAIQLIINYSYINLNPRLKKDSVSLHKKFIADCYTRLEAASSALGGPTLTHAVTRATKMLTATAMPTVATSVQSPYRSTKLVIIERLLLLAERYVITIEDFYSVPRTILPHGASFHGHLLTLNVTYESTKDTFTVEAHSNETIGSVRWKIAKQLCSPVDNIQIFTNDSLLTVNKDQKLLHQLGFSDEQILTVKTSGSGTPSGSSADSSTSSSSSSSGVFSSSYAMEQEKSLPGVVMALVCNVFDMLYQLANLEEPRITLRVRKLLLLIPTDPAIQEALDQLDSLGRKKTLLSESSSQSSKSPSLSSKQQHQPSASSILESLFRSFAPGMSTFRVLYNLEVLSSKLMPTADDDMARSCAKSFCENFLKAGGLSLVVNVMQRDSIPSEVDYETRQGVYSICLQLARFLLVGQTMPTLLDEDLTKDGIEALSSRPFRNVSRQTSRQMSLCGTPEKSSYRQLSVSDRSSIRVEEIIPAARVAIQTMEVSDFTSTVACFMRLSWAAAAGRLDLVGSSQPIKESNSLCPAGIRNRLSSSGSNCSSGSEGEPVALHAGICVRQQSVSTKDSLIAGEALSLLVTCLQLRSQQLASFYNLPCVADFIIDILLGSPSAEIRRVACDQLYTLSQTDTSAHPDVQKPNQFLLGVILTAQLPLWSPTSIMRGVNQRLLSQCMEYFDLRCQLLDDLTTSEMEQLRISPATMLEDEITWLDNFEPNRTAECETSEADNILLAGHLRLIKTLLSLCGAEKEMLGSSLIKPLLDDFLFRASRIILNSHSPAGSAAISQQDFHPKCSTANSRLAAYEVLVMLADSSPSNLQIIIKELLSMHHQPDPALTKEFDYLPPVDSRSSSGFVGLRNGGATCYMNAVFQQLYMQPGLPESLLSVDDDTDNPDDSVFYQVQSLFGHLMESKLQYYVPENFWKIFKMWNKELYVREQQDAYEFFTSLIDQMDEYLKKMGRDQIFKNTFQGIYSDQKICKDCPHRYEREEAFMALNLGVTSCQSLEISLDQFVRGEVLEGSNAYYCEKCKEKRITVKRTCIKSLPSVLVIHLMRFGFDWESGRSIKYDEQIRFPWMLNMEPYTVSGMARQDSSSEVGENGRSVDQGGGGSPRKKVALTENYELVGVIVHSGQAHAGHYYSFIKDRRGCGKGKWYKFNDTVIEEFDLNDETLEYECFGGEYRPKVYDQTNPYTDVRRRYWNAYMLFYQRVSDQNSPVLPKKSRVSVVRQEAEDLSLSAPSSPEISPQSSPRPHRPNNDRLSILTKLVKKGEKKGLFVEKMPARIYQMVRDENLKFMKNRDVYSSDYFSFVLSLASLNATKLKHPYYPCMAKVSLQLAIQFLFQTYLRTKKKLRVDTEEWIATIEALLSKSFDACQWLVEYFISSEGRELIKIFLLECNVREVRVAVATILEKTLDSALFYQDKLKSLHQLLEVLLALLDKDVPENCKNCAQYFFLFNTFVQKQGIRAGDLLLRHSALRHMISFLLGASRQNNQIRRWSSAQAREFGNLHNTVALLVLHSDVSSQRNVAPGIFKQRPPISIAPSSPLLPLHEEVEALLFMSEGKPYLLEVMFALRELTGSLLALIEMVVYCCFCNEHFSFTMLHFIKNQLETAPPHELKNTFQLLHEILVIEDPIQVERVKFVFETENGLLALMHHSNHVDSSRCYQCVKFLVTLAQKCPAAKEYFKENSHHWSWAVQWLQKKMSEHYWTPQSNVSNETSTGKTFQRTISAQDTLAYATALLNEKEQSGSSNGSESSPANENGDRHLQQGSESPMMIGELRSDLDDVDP

Cl.O=C(CCl)NCCN1CCc2ccccc21
log2 ratio of Biotin-Ahx-Ub-VS probe labelling [1]: -0.976
log2 ratio of Biotin-Ahx-Ub-VS probe labelling [2]: -1.07 (active)
log2 ratio of Biotin-Ahx-Ub-VS probe labelling [3]: -1.05 (active)
log2 ratio of Biotin-Ahx-Ub-VS probe labelling [4]: -0.576
log2 ratio of Biotin-Ahx-Ub-VS probe labelling [5]: -1.11 (active)
